Sfp PPTase inh – Sfp phosphopantetheinyl transferase inhibition | Q9F4F7 | Biochemical Sfp PPTase activity, qHTS | Potency, µM, without a hit: largest response in the series, negative = inhibition, actives largely listed as inhibitors | hit rate 3.5% among 310,000 | AID 1490;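 further: the enzyme is Sfp with the accession as filed and its product quenches rhodamine fluorescence; 0% = enzyme reaction without inhibitor and -100% = no enzyme wells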
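Fluorescence-quenching assay with 15 nM Sfp, 5 uM rhodamine-CoA and 12.5 uM BHQ-2-labelled ybbR peptide in pH 7.6 Hepes/MgCl2 buffer. Enzyme was pre-incubated with compound for 15 min at room temperature. Rate was taken from the 30-min fluorescence change (525/598 nm).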
ALDH1A1 block – blocks purified human ALDH1A1 activity | AID 1030 | hit rate 7.3% among 220,000 | P00352 | Purified ALDH1A1, NADH fluorescence, propionaldehyde substrate | Potency, µM (titrated, usually from 75.3 µM), for the others: top-dose activity, negative = inhibition, usual class: inhibitors; active means well fitted inhibition curve with a large enough effect, not every such curve was filed as active; inconclusive means small, poorly fitted or top-dose-only effect, or another doubt; inactive means no such curve, though single readings can be large or run the other way;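 further: plate controls were no enzyme wells and a reference inhibitor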
PLK1 PBD block – blocks phosphopeptide binding to human PLK1 polo-box domain; AID 720504; P53350; Potency, µM, without a hit: max response, negative = inhibition, actives largely listed as inhibitors; hit rate 2.8% among 360,000; Plk1 PBD binding of FITC phosphopeptide, fluorescence polarization; further: series mostly up to about 57 µM; nearly all actives have a fitted effect of over 65% in size
RORgamma inh – blocks mouse ROR gamma transcriptional activity. P51450. Drosophila S2 Gal4-RORgamma UAS-luciferase reporter, 20 h. Potency, µM (doses to about 53.6 µM), without a hit: top-dose activity change, negative = inhibition, hits mostly inhibitors. hit rate 5.4% among 310,000; further: nearly all actives have a fitted effect of over 60% in size
Target sequence (P51450 whole entry, looked up, the tested form may be a part): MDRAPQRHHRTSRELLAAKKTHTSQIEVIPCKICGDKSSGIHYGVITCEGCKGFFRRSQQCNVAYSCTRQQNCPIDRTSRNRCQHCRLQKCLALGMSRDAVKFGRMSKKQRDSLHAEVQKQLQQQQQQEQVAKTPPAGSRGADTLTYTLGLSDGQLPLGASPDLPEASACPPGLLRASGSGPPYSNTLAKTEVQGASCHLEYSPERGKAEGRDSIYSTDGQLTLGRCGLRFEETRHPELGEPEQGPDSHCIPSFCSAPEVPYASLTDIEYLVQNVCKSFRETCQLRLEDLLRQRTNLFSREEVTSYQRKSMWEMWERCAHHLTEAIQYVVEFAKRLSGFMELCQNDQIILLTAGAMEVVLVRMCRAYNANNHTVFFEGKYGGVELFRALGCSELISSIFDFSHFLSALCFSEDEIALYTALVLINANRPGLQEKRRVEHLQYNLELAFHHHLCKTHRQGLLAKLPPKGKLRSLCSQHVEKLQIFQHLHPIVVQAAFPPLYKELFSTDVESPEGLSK
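Read-out: Photinus luciferase luminescence; inhibitors lower reporter signal. Insect Schneider cells with Gal4-ROR gamma fusion under metallothionein promoter, UAS reporter; 700 uM final copper sulfate induction, 20 hr, ambient temperature.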
VP16 counter – Gal4-VP16 reporter inhibition counter-screen. Drosophila S2 Gal4-VP16 UAS-luciferase, luminescence, 20 h. hit rate 3.5% among 310,000. Potency, µM (series often up to 53.6 µM), inactives show at the highest dose activity, negative = inhibition, most hits filed as inhibitors;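 further: Gal4-VP16 expression switched on by copper sulfate through the metallothionein promoter; nearly all actives have a fitted effect of over 50% in size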
Active calls of the source: *; [ ] = remark or other dose. Only some compounds are listed: those with a hit (about 12% of all), similar ones and a draw of the others. Unless noted, the call rests on the fitted dose curve; in most records, active means well fitted curve in the direction sought with a large enough effect; inconclusive means small, poorly fitted or top-dose-only effect, or another doubt; inactive means no such curve, though single readings can be large; an effect the other way counts as inactive or inconclusive. Unless noted, on the % scale 0 is the no-effect control and ±100 the full control effect; potency means the concentration at half of the fitted maximal effect.

Results for Cc1cc(C)c2c(-n3cccc3)c(C(=O)NNS(=O)(=O)c3ccc(Cl)cc3)sc2n1 ?
Sfp PPTase inh: 13%; ALDH1A1 block: 1µM*; PLK1 PBD block: -21%; RORgamma inh: inconclusive; VP16 counter: 4%

What do the screens show for `COC(=O)COC(=O)c1ccccc1NC(=O)c1ccccc1`?
Sfp PPTase inh: -10%; ALDH1A1 block: -4%; PLK1 PBD block: -8%; RORgamma inh: 41%; VP16 counter: -5%

What do the screens show for `Cc1nn(C)c(C)c1S(=O)(=O)NC1CCCC1`?
Sfp PPTase inh: 16%; ALDH1A1 block: -1%; PLK1 PBD block: -9%; RORgamma inh: -2%; VP16 counter: -5%

What do the screens show for `COC(=O)C[C@@H]1OC[C@H](CO)N1S(=O)(=O)c1ccc(C)cc1`?
PLK1 PBD block: -6%

How did COC(=O)C1CN(Cc2ccccc2)C(=O)C1=O (configuration not stated) do in these assays?
PLK1 PBD block: 4%

How did COC(=O)C(C(=O)OC)[C@@H]1C=C[C@H](C[N+](=O)[O-])N(C(C)=O)C1 do in these assays?
PLK1 PBD block: -2%

Results for CN1CCN(S(=O)(=O)c2ccc(Sc3nnnn3-c3ccccc3)c([N+](=O)[O-])c2)CC1 ?
Sfp PPTase inh: -5%; ALDH1A1 block: -56%; PLK1 PBD block: -11%; RORgamma inh: 7.1µM*; VP16 counter: inconclusive

How did COc1ccc(CCNc2c(C)c(C)nc3ncnn23)cc1 do in these assays?
Sfp PPTase inh: 19%; ALDH1A1 block: 37%; PLK1 PBD block: -3%; RORgamma inh: -30%; VP16 counter: 6.3µM*

How did CCN(CC)CCOC(=O)c1ccc(N/C=C(/C#N)c2nc(-c3cc4ccccc4oc3=O)cs2)cc1 do in these assays?
Sfp PPTase inh: -29%; PLK1 PBD block: 3%; RORgamma inh: inconclusive; VP16 counter: inconclusive

What do the screens show for `COc1cccc(-n2c(=O)c3ccccc3n3c(=S)[nH]nc23)c1`?
Sfp PPTase inh: inconclusive; PLK1 PBD block: -14%; RORgamma inh: -38%; VP16 counter: -10%

How did O=C1CC2(CCCC2)CC(=O)N1CCCCNC[C@H]1COc2ccccc2O1 do in these assays?
Sfp PPTase inh: 9%; ALDH1A1 block: 10µM*; RORgamma inh: 13%; VP16 counter: 4%

Results for O=C(O)/C=C/C(=O)Nc1ccccc1-c1ccccc1NC(=O)/C=C/C(=O)O ?
Sfp PPTase inh: 7.9µM*; ALDH1A1 block: -7%; PLK1 PBD block: -24%; RORgamma inh: -2%; VP16 counter: inconclusive

What do the screens show for `Cc1csc(NC(=O)Cc2c[nH]c3ccccc23)n1`?
Sfp PPTase inh: 1%; ALDH1A1 block: 5%; PLK1 PBD block: -3%; RORgamma inh: inconclusive; VP16 counter: 3%

What do the screens show for `COCCn1c(SCC(=O)NC2CCCCC2)nnc1-c1ccncc1`?
Sfp PPTase inh: 8%; PLK1 PBD block: -2%; RORgamma inh: 0%; VP16 counter: -2%

Results for Fc1ccc(/C=C2\CCCC3=C2Nc2ncnn2C3c2ccc(F)cc2)cc1 (configuration not stated) ?
Sfp PPTase inh: inconclusive; ALDH1A1 block: inconclusive; PLK1 PBD block: 24µM*; RORgamma inh: 6%; VP16 counter: -7%

How did CC1=C(/C=C/C(C)=C/C=C/C(C)=C\C(=O)O)C(C)(C)CCC1 do in these assays?
Sfp PPTase inh: 6%; ALDH1A1 block: inconclusive; PLK1 PBD block: inconclusive; RORgamma inh: -28%; VP16 counter: -12%

How did Cc1ccccc1-n1nnnc1SCC(=O)NC1CC1 do in these assays?
PLK1 PBD block: -14%

How did FC(F)(F)c1ccc(/C=N/n2c(C3CCCCC3)n[nH]c2=S)cc1 do in these assays?
Sfp PPTase inh: -4%; PLK1 PBD block: inconclusive; RORgamma inh: -39%; VP16 counter: 10µM*

How did C=CCN(c1ccccc1)S(=O)(=O)c1cccc(C(=O)Nc2ccncc2)c1 do in these assays?
PLK1 PBD block: -15%

How did CCc1ccc(C(=O)CSc2n[nH]c(C)n2)cc1 do in these assays?
Sfp PPTase inh: 56µM*; ALDH1A1 block: 11µM*; PLK1 PBD block: 27µM*; RORgamma inh: -12%; VP16 counter: 9%

What do the screens show for `O=c1cc(CN2CCOCC2)c2ccc(O)c(O)c2o1`?
Sfp PPTase inh: 45µM*; PLK1 PBD block: -10%; RORgamma inh: -30%; VP16 counter: -9%

Results for Cc1ccc(C(=O)Nc2onc(C)c2C#N)cc1 ?
Sfp PPTase inh: 13%; ALDH1A1 block: 25µM*; PLK1 PBD block: -13%; RORgamma inh: 31%; VP16 counter: -10%

What do the screens show for `CN(C)CC[C@@](O)(c1ccccc1)c1ccccc1Cl`?
Sfp PPTase inh: 4%; RORgamma inh: 9%; VP16 counter: -9%

How did COc1ccc(-c2csc(Nc3ccc(Oc4ccccc4)cc3)n2)cc1 do in these assays?
PLK1 PBD block: -2%

What do the screens show for `Cc1ccc(-n2c(C)cc(C(=O)CSc3nnnn3C)c2C)cc1`?
Sfp PPTase inh: inconclusive; ALDH1A1 block: inconclusive; PLK1 PBD block: -6%; RORgamma inh: inconclusive; VP16 counter: 13µM*

Results for Cc1sc2nc(CSCC(=O)Nc3ccc(N4CCOCC4)cc3)[nH]c(=O)c2c1C ?
Sfp PPTase inh: inconclusive; ALDH1A1 block: 11µM*; PLK1 PBD block: 30µM*; RORgamma inh: -3%; VP16 counter: 2%

Results for Cc1cc(C)nc(SCNC(=O)c2ccc(Cl)cc2)n1 ?
Sfp PPTase inh: 56µM*; ALDH1A1 block: 4%; PLK1 PBD block: -9%; RORgamma inh: inconclusive; VP16 counter: -10%

What do the screens show for `COCCn1c(SCC(=O)NC2CCCCC2)nnc1-c1ccco1`?
Sfp PPTase inh: 0%; PLK1 PBD block: -11%; RORgamma inh: 14%; VP16 counter: 4%

Results for CC(C)CN(C(=O)COC(=O)Cc1c[nH]c2ccccc12)c1c(N)n(Cc2ccccc2)c(=O)[nH]c1=O ?
PLK1 PBD block: -4%
